Measurements from PubChem BioAssay AID540317 (National Center for Advancing Translational Sciences (NCATS), 2011).
The campaign covered roughly 390,000 compounds. About 2,200 (0.56%) were called active. Inconclusive results (about 3%) are left out. For the sample, actives were picked, then their nearest neighbours and some compounds at random. A number with no mark means an inactive call. The call rests on the fitted dose curve; in most records, active means well fitted inhibition curve with a large enough effect; inconclusive means small, poorly fitted or top-dose-only effect; inactive means no such curve, though single readings can be large or run the other way.

Biological target: Chromobox protein homolog 1 (Homo sapiens) (UniProt P83916)
Assay: HTS for Inhibitors of HP1-beta Chromodomain Interactions with Methylated Histone Tails; further: nearly all actives have a fitted effect of over 70% in size
Conditions: AlphaScreen HP1-beta / biotin-H3K9me3 peptide binding; series mostly up to 114 µM; activity change, negative = inhibition: at the top concentration
Outline: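 Compound inhibition of the preformed complex between 50 nM HP1-beta and 50 nM biotinylated H3K9me3 peptide was read by AlphaScreen. Buffer was PBS pH 7.4 with 0.01% Tween-20. Incubations ran 30 min at room temperature, with 10 ug/mL donor/acceptor beads.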
Potency means the concentration at half of the fitted maximal effect.

Sequence of Chromobox protein homolog 1 (Homo sapiens) (P83916 whole entry, looked up): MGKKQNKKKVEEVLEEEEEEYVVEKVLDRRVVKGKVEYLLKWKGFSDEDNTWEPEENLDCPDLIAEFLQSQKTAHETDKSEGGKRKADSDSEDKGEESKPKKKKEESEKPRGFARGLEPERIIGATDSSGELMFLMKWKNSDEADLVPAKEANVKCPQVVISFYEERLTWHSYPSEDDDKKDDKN

First: COc1ccc(C2CC(O)(c3ccccc3)Oc3cc(C)cc(C)c32)cc1 (centres undefined)
Second: COc1ccc(S(=O)(=O)c2c(Nc3cccc(Cl)c3)sc(C(=O)c3ccccc3)c2N)cc1
The “activity change, negative = inhibition” value of the first is higher: 36.4% for the first, 11.4% for the second.

Going from `COc1ccccc1-c1cc(C(F)(F)F)nc(S(=O)(=O)CCCC(=O)Nc2ccc(F)cc2F)n1` to `Cc1ccccc1CNC(=O)CCCn1nc(C)c2sc3ccccc3c2c1=O`, the “activity change, negative = inhibition” value falls from 62.8% to 47.8%.

Going from `C[n+]1ccccc1C1CCCC/C1=N\Nc1ccc([N+](=O)[O-])cc1[N+](=O)[O-]` (centres undefined) to `CC1(C)C/C(=N/Nc2ccc([N+](=O)[O-])cc2[N+](=O)[O-])C(C)(C)O1`, the “activity change, negative = inhibition” value falls from 21.4% to -6.49%.

First: COc1ccc(CN2CCC(=O)c3ccccc3S2(=O)=O)cc1
Second: COc1ccc(Cc2nnc(SCC(=O)c3cccc([N+](=O)[O-])c3)n2C)cc1
The “activity change, negative = inhibition” value of the first is higher: 34.2% for the first, 8.15% for the second.

Going from `COc1cc(NC(=O)c2cc3ccc4cccnc4c3[nH]2)cc(OC)c1OC` to `COc1ccc(CCNC(=O)c2ccc(-n3c(C)cc4c3CCCC4)cc2)cc1OC`, the “activity change, negative = inhibition” value falls from 21.2% to 10.2%.

Compared with `Cc1ccc(C)c(Cn2c(CCCNC(=O)C3CCCCC3)nc3ccccc32)c1`, `O=C(CCc1cn(Cc2ccc(F)cc2)c2ccccc12)NC1CCCCC1` is lower in “activity change, negative = inhibition” value: 31.9% for the first, 9.66% for the second.

First: COc1ccc(C(=O)Nc2c(Cl)cc(Cl)cc2C(=O)N2CCC(C)CC2)cc1
Second: CC1CCN(C(=S)c2cccc(O)c2)CC1
The “activity change, negative = inhibition” value of the first is higher: 6.49% for the first, -6.99% for the second.

Compared with `Cc1ccc(C(=O)Nc2nc(-c3ccccc3)ns2)cc1`, `Cc1ccc(C(=O)CC2(O)C(=O)N(CCc3ccccc3)c3ccc(Br)cc32)cc1` (centres undefined) is lower in “activity change, negative = inhibition” value: 51.4% for the first, 7.9% for the second.

Compared with `Cc1cc(C)cc(NC(=O)Cc2csc(C)n2)c1`, `COc1cccc(C(=O)CC(=O)C(=O)Nc2ccc([N+](=O)[O-])cc2C)c1` is lower in “activity change, negative = inhibition” value: 23.5% for the first, 22.1% for the second.

Going from `CCOc1ccc(N(Cc2ccccc2)C(=O)c2nc(SCC)ncc2Cl)cc1` to `CCOc1ccc(NC(=O)c2ncoc2-c2ccco2)cc1`, the “activity change, negative = inhibition” value falls from 39.6% to -8%.

First: O=C(NC1CC(=O)N(c2ccc(F)cc2)C1)C1CCCCC1 (centres undefined)
Second: CCc1ccccc1N1C(=O)CN(S(=O)(=O)CC)CC1(C)C(=O)NC1CCCCC1 (centres undefined)
The “activity change, negative = inhibition” value of the first is lower: -6.51% for the first, 39.3% for the second.

Compared with `CCn1c2ccccc2c2nnc(N3CCN(c4cc(C)ccc4C)CC3)nc21`, `CCN(CC)CCNC(=O)Cn1ncc2c3ccccc3n(Cc3ccccc3C)c2c1=O` is higher in “activity change, negative = inhibition” value: 20.6% for the first, 27.7% for the second.

Going from `CCOCCCNC(=O)c1c(NC(=O)Cc2coc3c(C)c(C)ccc23)sc2c1CCC2` to `CCOC(=O)c1ccc(NC(=O)c2c(NCc3cccs3)sc3c2CCCC3)cc1`, the “activity change, negative = inhibition” value falls from 18% to -7.25%.

Compared with `O=C(NCCc1ccccc1)c1cnc2sc(N3CCCC3)nn2c1=O`, `O=C(COc1ccccc1)Nc1ccc(N2CCN(C(=O)c3cccs3)CC2)cc1` is lower in “activity change, negative = inhibition” value: -3.36% for the first, -10.2% for the second.

First: NS(=O)(=O)c1ccc(NC(=O)CSc2nnc3c(n2)[nH]c2ccccc23)cc1
Second: CCOc1ccc(NC(=O)CSc2nnc3c(n2)[nH]c2ccc(S(=O)(=O)N4CCOCC4)cc23)cc1
The “activity change, negative = inhibition” value of the first is higher: 58.7% for the first, 11.7% for the second.

First: COc1ccc(C(=O)COC(=O)C(O)c2ccccc2)c(OC)c1 (centres undefined)
Second: COc1ccc(/C=C2/C(=O)OCc3cc(OC)c(OC)cc32)c(OC)c1
The “activity change, negative = inhibition” value of the first is higher: 24.5% for the first, 1.57% for the second.

First: CCCCN1C(=O)/C(=C(/C#N)C(N)=O)c2ccccc21
Second: O=C(NCCCO)c1nn(-c2ccc(Cl)cc2)nc1CO
The “activity change, negative = inhibition” value of the first is higher: 23.7% for the first, 20.1% for the second.

Compared with `O=C(CN1CCN(c2ncc(C(F)(F)F)cc2Cl)CC1)Nc1ccc2c(c1)OCO2`, `O=C1Cc2cc(S(=O)(=O)Nc3ccc(OC(F)(F)F)cc3)cc3c2N1CCC3` is higher in “activity change, negative = inhibition” value: 11.5% for the first, 43.4% for the second.

For `O=[N+]([O-])c1ccc(N/N=C2/CCCCC2c2ccccn2)c([N+](=O)[O-])c1` (centres undefined), the Potency was 35.5 µM (active).
In the case of `CC1CCN(C(=S)c2ccc(-c3ccc(Cl)cc3Cl)o2)CC1`, the Potency is reported as 22.4 µM (active).
In the case of `COc1cccc(NCCC(=O)c2cccc([N+](=O)[O-])c2)c1`, the Potency is reported as 79.4 µM (active).
`COc1ccc(/C=C2/C(=O)N(c3ccccc3)N=C2C)c(OC)c1` was tested, and the Potency was 12.6 µM (active).
In the case of `COCCNC(=O)Nc1ccc2nc(-c3ccco3)c(-c3ccco3)nc2c1`, the Potency is reported as 8.91 µM (active).
`COc1ccc2c(c1)C(=C(C#N)C#N)C(=O)N2CCc1ccccc1` was tested, and the Potency was 39.8 µM (active).
For `Cc1ccc(C(=O)O)cc1-c1ccc(/C=C2\SC(=O)N(CC(=O)Nc3ccc4c(c3)OCO4)C2=O)o1`, the Potency was 79.4 µM (active).
For `O=S(=O)(Nc1ccc(O)c2ccccc12)c1ccc(OC(F)(F)F)cc1`, the Potency was 44.7 µM (active).

First: CC1CC(C)CN(c2oc(-c3ccc(OCc4ccc(Cl)cc4)cc3)nc2C#N)C1 (centres undefined)
Second: COc1ccc(C(=O)CSc2c(C(C)C)cnc3c2c(=O)n(C)c(=O)n3C)cc1
The “activity change, negative = inhibition” value of the first is lower: 10.1% [at 57 µM] for the first, 28.3% [at 57 µM] for the second.

First: C=CCNC(=O)c1ccc2nc(-c3ccco3)c(-c3ccco3)nc2c1
Second: COC(=O)c1ccc2c(c1)N(CC(=O)Nc1ccc(C)c(C)c1)C(=O)c1ccccc1S2
The “activity change, negative = inhibition” value of the first is lower: -1.18% [at 57 µM] for the first, 24.8% [at 57 µM] for the second.

In the case of `Nc1ncc(S(=O)(=O)Nc2ccc(OC(F)(F)F)cc2)cn1`, the “activity change, negative = inhibition” value is reported as 25% [at 57 µM].
